From publication PMC5540273 (PLoS ONE, 2017)

What was measured:
Settings in all cases: concentration: 1 μM, replicates: in singlicate; n = 1
ULK3 = tested on: ULK3
VEGFR2 = tested on: T1, VEGFR2
T1 construct: gene KDR

VPS34 = tested on: T2, VPS34
T2 construct: gene PIK3C3

VRK2 = tested on: VRK2
WEE1 = tested on: WEE1
WEE2 = tested on: WEE2
WNK1 = tested on: WNK1
WNK2 = tested on: WNK2
WNK3 = tested on: WNK3
WNK4 = tested on: WNK4
YANK1 = tested on: T3, YANK1
T3 construct: gene STK32A

YANK2 = tested on: T4, YANK2
T4 construct: gene STK32B

YANK3 = tested on: T5, YANK3
T5 construct: gene STK32C

YES = tested on: T6, YES
T6 construct: gene YES1

YSK1 = tested on: T7, YSK1
T7 construct: gene STK25

YSK4 = tested on: T8, YSK4
T8 construct: gene MAP3K19

ZAK = tested on: ZAK
ZAP70 = tested on: ZAP70
p38-alpha = tested on: T9, p38-alpha
T9 construct: gene MAPK14

p38-beta = tested on: T10, p38-beta
T10 construct: gene MAPK11
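Note: KINOMEscan kinase panel screen.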

Structure (SMILES)	%Inh (ULK3)	%Inh (VEGFR2)	%Inh (VPS34)	%Inh (VRK2)	%Inh (WEE1)	%Inh (WEE2)	%Inh (WNK1)	%Inh (WNK2)	%Inh (WNK3)	%Inh (WNK4)	%Inh (YANK1)	%Inh (YANK2)	%Inh (YANK3)	%Inh (YES)	%Inh (YSK1)	%Inh (YSK4)	%Inh (ZAK)	%Inh (ZAP70)	%Inh (p38-alpha)	%Inh (p38-beta)
Nc1n[nH]c2nnc(-c3ccccc3)c(-c3ccccc3)c12 [GW554060]	16%	0%	0%	18%	44%	9%	3%	41%	18%	14%	7%	0%	26%	17%	0%	16%	5%	0%	0%	0%
CCC(=O)c1c(-c2ccccc2)c2cc(Cl)ccc2c(=O)n1Cc1ccc(C(=O)O)cc1	0%	0%	7%	0%	0%	4%	0%	0%	0%	0%	0%	4%	5%	0%	0%	0%	0%	0%	23%	0%
COC(=O)c1c(-c2ccccc2)c2cc(Br)ccc2c(=O)n1Cc1ccc(S(C)(=O)=O)cc1	13%	0%	0%	0%	0%	16%	0%	13%	0%	0%	0%	6%	36%	0%	4%	13%	32%	0%	17%	9%
C[C@@H]1CC[C@H](C(=O)NC2CCCCC2)CN1c1cc(-c2ccc3c(N)n[nH]c3c2)nc(N)n1 [GSK2291363]	11%	8%	31%	0%	34%	26%	16%	4%	21%	0%	6%	3%	26%	21%	24%	27%	9%	0%	36%	0%
CCC(=O)c1c(-c2ccccc2)c2cc(Cl)ccc2c(=O)n1Cc1cc(C(=O)NC2CC2)n(C)n1	2%	0%	20%	0%	0%	0%	0%	0%	0%	22%	0%	9%	20%	0%	4%	0%	23%	0%	16%	0%
O=C(Nc1ccc2c(c1)OCO2)NC1CCN(c2ccnc(NCc3ccc(F)cc3)n2)CC1 [GSK1379859]	0%	0%	7%	0%	12%	0%	0%	0%	0%	13%	11%	0%	0%	9%	0%	0%	0%	0%	0%	0%
COc1cc2ncn(-c3cc(OCCCc4ccccc4)c(C(N)=O)s3)c2cc1OC [GSK205189]	3%	0%	0%	0%	12%	4%	0%	8%	0%	0%	0%	0%	19%	0%	0%	0%	0%	0%	0%	0%
Cc1ccccc1COc1cc(-n2cnc3cc(Cl)ccc32)sc1C(N)=O [GW813349]	0%	11%	84%	0%	4%	5%	0%	0%	6%	0%	14%	2%	35%	0%	0%	10%	0%	19%	0%	5%
O=C(NCCNc1ccnc(Nc2ccc(F)cc2)n1)Nc1ccc2c(c1)OCO2 [GSK1379882]	21%	9%	0%	0%	13%	6%	5%	18%	30%	12%	0%	1%	0%	0%	17%	9%	100%	0%	19%	0%
Cn1c(=O)c(F)c(Nc2ccc(I)cc2F)c2c(=O)n(OC[C@H](O)CO)cnc21	13%	0%	0%	0%	29%	4%	0%	0%	0%	11%	0%	10%	0%	0%	0%	0%	19%	0%	13%	11%
O=C1NC(=O)C(c2ccccc2)=C1Nc1cccc(O)c1 [SB-390534]	26%	7%	19%	0%	0%	1%	0%	0%	0%	9%	0%	0%	0%	0%	8%	0%	8%	0%	1%	3%
CN1C(=O)C(Nc2ccccc2)=C(c2ccccc2)C1=O [SB-300079]	7%	0%	30%	19%	51%	1%	0%	0%	33%	26%	0%	2%	0%	0%	3%	8%	0%	23%	0%	10%
CCc1nc(-c2cccc(C)c2)c(-c2ccncc2)s1	12%	0%	0%	0%	0%	0%	0%	0%	0%	0%	36%	16%	0%	7%	0%	8%	0%	0%	72%	52%
Cl.NS(=O)(=O)c1cccc(Nc2cc(-c3ccc(F)cc3)n[nH]2)c1 [GW824645]	12%	35%	29%	18%	0%	0%	35%	0%	25%	13%	0%	0%	0%	0%	8%	0%	0%	0%	0%	0%
Cc1c(Cn2c(C)nn3c(=O)cc(N4CCO[C@H](C)C4)nc23)cccc1C(F)(F)F [GSK2373690]	21%	0%	59%	0%	5%	5%	11%	4%	20%	0%	11%	18%	8%	10%	6%	33%	9%	0%	0%	0%
CN1C(=O)C(Nc2cc(Cl)c(O)c(Cl)c2)=C(c2ccc(Cl)cc2)C1=O [SB-404321]	0%	0%	0%	90.3%	0%	15%	0%	35%	0%	0%	0%	0%	0%	0%	0%	0%	0%	0%	2%	0%
Cc1cccc(-c2cc(-c3c[nH]nc3-c3ccccn3)ccn2)c1 [GW679395]	5%	0%	0%	26%	13%	1%	11%	22%	36%	38%	0%	0%	15%	29%	0%	36%	0%	0%	47%	0%
COc1ccc(-c2coc3ccc(-c4nnc(SCc5cccc(C#N)c5)o4)cc23)cc1	81%	10%	0%	0%	0%	8%	0%	0%	0%	3%	21%	12%	11%	0%	0%	0%	23%	0%	5%	11%
COc1cc(Nc2nccc(N3CCC(NC(=O)C4COc5ccccc5O4)C3)n2)cc(OC)c1OC (stereo not drawn) [GSK1379761]	69%	0%	16%	41%	10%	0%	1%	19%	46%	50%	9%	0%	19%	27%	0%	8%	14%	0%	26%	0%
Cc1cccc(-c2nc(Nc3ccc4c(cnn4C)c3)c3ccccc3n2)n1 [GW876731]	0%	0%	56%	15%	0%	0%	18%	7%	21%	0%	0%	0%	32%	0%	0%	42%	0%	14%	10%	7%
Cc1nnc(-c2ccc3ncn(-c4ccc(S(C)=O)cc4)c3c2)o1 (stereo not drawn)	0%	3%	15%	0%	0%	21%	0%	0%	0%	0%	0%	0%	4%	7%	0%	21%	12%	0%	0%	13%
